Among the data in PubChem BioAssay AID624167 (Sanford-Burnham Center for Chemical Genomics, 2012) are inhibition values, retold here.

The assay is described as follows: inhibition of PEG-3 promoter-driven reporter – cell-based, HeLa, luciferase, CREF/GAPDH counter-screen panel, dose response (AID 624167). The following applies: CREF/GAPDH counter-screens; run 2, dose range 1, at 100 µM (top of the series). Background: Counterscreens check selectivity or assay interference.
A word on the inhibition: it is the relative decrease from the control value, in per cent. Consider `O=C(N/N=C/c1c(O)ccc2ccccc12)c1ccc(CO)nc1`, for which the inhibition is 3.42%.

As to `O=C(Nc1ccccc1)c1nc[nH]c1C(=O)NCCCCCCNC(=O)c1[nH]cnc1C(=O)Nc1ccccc1`, the inhibition turned out to be 83%.

On to `CC(C)(C)c1ccc(Cn2c(=O)cnc3ccccc32)cc1`, for which the inhibition is 96.6%.

As for `O=C(c1ccco1)N1CCN(C(c2ccccc2Cl)c2nnnn2Cc2cccs2)CC1` (stereo not drawn), the inhibition is 72.3%.

Regarding `O=C(N/N=C\c1c(O)ccc2ccccc12)c1ccc(Cn2cccn2)o1`, the inhibition was found to be 34.2%.

As for `COc1ccc(/C=C2\SC(=S)N(CCCC(=O)NNC(=O)c3ccccc3O)C2=O)cc1`, the inhibition turned out to be 72.3%.

As for `COC1CC(C)C(OC)c2cc(O)cc(c2O)NC(=O)C(C)=CC=CC(C)C(OC(N)=O)C(C)=CC(C)C1OC` (stereo not drawn), the inhibition amounted to 84.8%.

As for `C=CCn1c(C)cc(C(=O)COc2ccc(C)nc2[N+](=O)[O-])c1C`, the inhibition was 51.8%.

Regarding `CCC(c1ccc(O)c(O)c1)C(CC)c1ccc(O)c(O)c1` (stereo not drawn), the inhibition came to 99.5%.

Consider `O=C(N/N=C/c1sc(N2CCOCC2)nc1-c1ccccc1)c1cccc(S(=O)(=O)N2CCCC2)c1`, for which the inhibition stood at 42.2%.

As for `O=C(O)c1ccc(N/N=C/c2ccc(OC(=O)c3cccc(Cl)c3)cc2)cc1`, the inhibition was 97.2%.

Consider `CCC(=O)NC(c1ccc(C)cc1)c1ccc2cccnc2c1O` (stereo not drawn), for which the inhibition was found to be 53.6%.

Consider `Cc1cc(Br)ccc1NC(=O)CNC(=O)Cn1ncc(Cl)c(Cl)c1=O`, for which the inhibition was 98.9%.

As to `C=C1CC2(OC1=O)c1ccccc1CCc1ccccc12`, the inhibition is 99.7%.

`CCCCC(=O)NC(c1ccc(OC)cc1)c1ccc2cccnc2c1O` (stereo not drawn): the inhibition is 20.5%.

In the case of `CCN(CC)S(=O)(=O)c1cccc(C(=O)N/N=C(\C)c2ccc(O)cc2O)c1`, the inhibition was -50.5%.

With `COc1cc(C(=O)N/N=C(\c2ccccc2)c2ccccn2)cc(OC)c1OC`, the inhibition amounted to 11.7%.

In the case of `Cc1cccc(OCC(=O)NCC(=O)N/N=C/c2cc(Br)cc(Br)c2O)c1`, the inhibition stood at 74.4%.

Consider `Cc1cc(C(=O)Nc2cccc(C(=O)O)c2)oc1C`, for which the inhibition turned out to be 92.8%.

In the case of `COc1ccc(N(C(=O)CCl)C(C(=O)NC2CCCCC2)c2cccnc2)cc1` (stereo not drawn), the inhibition came to 82.8%.

As to `CCc1ccc(/C=C2\SC(=S)N(CCCC(=O)Nc3cc(C)on3)C2=O)cc1`, the inhibition was determined as 84.8%.

As to `CS(=O)(=O)Nc1cccc(NC(=O)C2Cc3c(-c4cccc(F)c4)ccnc3O2)c1` (stereo not drawn), the inhibition is 73.6%.

For the compound `Cc1ccc(NC(=S)NC(=O)c2ccc(F)cc2)cc1S(=O)(=O)Nc1ccccc1Cl`, the inhibition turned out to be 55.6%.

Consider `CC1=NOC(=O)/C1=C\c1ccc(-c2ccccc2Br)o1`, for which the inhibition is 98.7%.

Take `CN=c1sc2c(n1C)C(=O)c1ccccc1C2=O`: the inhibition is 87.2%.

On to `Cc1cc(C)c2sc(NNC(=O)c3ccc(S(=O)(=O)N4CCc5ccccc5C4)cc3)nc2c1`, for which the inhibition stood at 62%.

With `O=C(O)c1ccc(N/N=C/c2ccc3nccnc3c2)cc1`, the inhibition was 99.2%.

Turning to `COc1ccc(/C=C2/CCCC(CN(C)C)C2=O)cc1` (stereo not drawn), the inhibition came to 67.1%.

Consider `Cc1oc(-c2ccc3c(c2)OCCO3)cc1C(=O)O`, for which the inhibition came out at 97.9%.

Take `NC(C(=O)O)C1ON=C(Cl)C1O` (stereo not drawn): the inhibition turned out to be 70.1%.

Turning to `C=CCn1c(COc2ccccc2)nnc1SC(C)C(=O)N/N=C/c1cc(Cl)ccc1O` (stereo not drawn), the inhibition is 59.9%.

As for `Cc1cc(C)c(C)c(S(=O)(=O)N2CCN(C(=O)c3cc(=O)[nH]c4ccccc34)CC2)c1C`, the inhibition amounted to 80.6%.

For the compound `CCOc1cccc(/C=N/NC(=S)Nc2cc(S(=O)(=O)N3CCOCC3)ccc2N2CCOCC2)c1O`, the inhibition is -7.85%.
